PubChem BioAssay
Unmarked numbers belong to inactive results. Calls of active or inactive are those of the source. Cut-off read from the data, not from the text of the source, unless noted: active = inhibition above about 30%; inactive = the rest.

What was measured:
[1] = molecular target: Nuclear receptor coactivator 3 (Homo sapiens) (UniProt Q9Y6Q9); experiment: SRC3 coactivator transcriptional activity inhibitors, confirmation, cell-based, luminescence, quadruplicate (AID 588792;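 active = mean inhibition over 43.08%, the solvent-only control mean plus 3 SD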;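 note: 0% = DMSO treated cells and 100% = gossypol at 36 µM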); settings: HEK293 GAL4-SRC3 luciferase reporter, at 3.6 µM, active compounds read high
[2] = tested on: transactivating tegument protein VP16 (Human herpesvirus 1), Gal4-VP16 luciferase reporter; experiment: VP16 transactivation inhibitors, counter-screen for SRC3 inhibitor project, cell-based, luminescence, high throughput (AID 588794); settings: mammalian cells, VP16-driven luciferase reporter luminescence; at 3.6 µM; active compounds read high

Nuclear receptor coactivator 3 (Homo sapiens), sequence (Q9Y6Q9 whole entry, looked up, the tested form may be a part): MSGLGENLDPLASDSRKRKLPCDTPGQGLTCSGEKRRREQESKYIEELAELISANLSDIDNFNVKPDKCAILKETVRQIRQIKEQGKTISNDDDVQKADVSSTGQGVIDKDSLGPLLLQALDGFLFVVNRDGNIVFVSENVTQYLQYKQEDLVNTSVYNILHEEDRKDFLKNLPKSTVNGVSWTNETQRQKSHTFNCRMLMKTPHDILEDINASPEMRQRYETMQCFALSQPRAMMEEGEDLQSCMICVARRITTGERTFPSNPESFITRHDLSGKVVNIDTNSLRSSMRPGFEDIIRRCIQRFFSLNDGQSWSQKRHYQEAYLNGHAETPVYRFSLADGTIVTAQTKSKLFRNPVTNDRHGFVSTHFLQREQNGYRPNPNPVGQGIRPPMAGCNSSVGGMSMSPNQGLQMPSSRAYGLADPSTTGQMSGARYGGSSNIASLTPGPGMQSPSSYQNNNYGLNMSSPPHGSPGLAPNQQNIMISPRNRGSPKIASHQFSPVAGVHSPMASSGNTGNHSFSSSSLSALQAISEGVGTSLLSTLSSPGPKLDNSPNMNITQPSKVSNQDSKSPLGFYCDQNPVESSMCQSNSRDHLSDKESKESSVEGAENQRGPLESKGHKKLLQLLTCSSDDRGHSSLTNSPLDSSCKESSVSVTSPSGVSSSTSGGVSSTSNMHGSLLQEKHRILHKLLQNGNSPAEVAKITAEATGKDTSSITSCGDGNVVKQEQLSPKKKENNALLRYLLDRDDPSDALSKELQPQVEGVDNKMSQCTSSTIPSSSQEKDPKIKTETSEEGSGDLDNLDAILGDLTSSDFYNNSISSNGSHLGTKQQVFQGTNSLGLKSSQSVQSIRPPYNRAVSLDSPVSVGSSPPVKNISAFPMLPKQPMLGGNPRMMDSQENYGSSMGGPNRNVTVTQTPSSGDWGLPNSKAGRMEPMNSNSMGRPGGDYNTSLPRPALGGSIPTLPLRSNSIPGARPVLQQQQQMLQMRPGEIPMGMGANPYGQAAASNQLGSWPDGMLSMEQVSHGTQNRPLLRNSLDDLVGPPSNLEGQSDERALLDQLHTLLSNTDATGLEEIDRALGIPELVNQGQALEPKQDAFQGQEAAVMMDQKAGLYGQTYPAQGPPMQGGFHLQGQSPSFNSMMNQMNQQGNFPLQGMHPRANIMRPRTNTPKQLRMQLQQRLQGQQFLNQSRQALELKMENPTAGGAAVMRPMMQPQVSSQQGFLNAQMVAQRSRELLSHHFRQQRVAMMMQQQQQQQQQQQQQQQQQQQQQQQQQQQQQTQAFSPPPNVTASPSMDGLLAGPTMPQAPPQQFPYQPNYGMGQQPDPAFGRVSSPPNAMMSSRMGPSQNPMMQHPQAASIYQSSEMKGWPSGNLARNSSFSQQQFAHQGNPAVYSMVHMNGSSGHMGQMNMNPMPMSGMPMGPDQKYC

Structure (SMILES): O=C(Nc1ccc(Oc2cccnc2)nc1)c1ccc(C(F)(F)F)cc1
- inhibition [1]: 17.2%
- inhibition [2]: 37.1% (active)

Structure (SMILES): COc1cccc(NC(=O)CN(C)C(=O)/C=C/c2cn(-c3ccccc3)nc2-c2ccc(OC)c(OC)c2)c1
- inhibition [1]: 1.39%
- inhibition [2]: -9.23%

Structure (SMILES): CC1=C(C(=O)N(C)C)CC(CC(=O)NCCCCc2ccccc2)C(=O)N1Cc1ccc(C(C)(C)C)cc1 (stereo not drawn)
- inhibition [1]: -10.1%
- inhibition [2]: -1.43%

Structure (SMILES): CCOC(=O)C(=O)NNc1ccc(C)cc1
- inhibition [1]: -7.17%
- inhibition [2]: 4.76%

Structure (SMILES): COc1cccc(C(=O)/C=C/c2ccc(OCC#N)c(OC)c2)c1
- inhibition [1]: 22.2%
- inhibition [2]: 23.2%

Structure (SMILES): COc1ccc(C(=O)Cn2nc(CNc3ccc(Br)cc3)[n+]3c2CCCCC3)cc1
- inhibition [1]: -7.02%
- inhibition [2]: 3.2%

Structure (SMILES): Cc1cc(C(=O)Nc2ccncc2)c(C)o1
- inhibition [1]: 8.35%
- inhibition [2]: -9.44%

Structure (SMILES): Cc1ccc(-c2nc(CS(=O)CC(=O)NCCCN3CCN(Cc4ccccc4)CC3)c(C)o2)cc1 (stereo not drawn)
- inhibition [1]: 20.1%
- inhibition [2]: 8.49%

Structure (SMILES): CC(=O)c1c(C)n(-c2ccc(Br)cc2)c2ccc(O)cc12
- inhibition [1]: 53.3% (active)
- inhibition [2]: 30.8% (active)

Structure (SMILES): CCN1C/C(=C\c2cccc([N+](=O)[O-])c2)C(=O)/C(=C/c2cccc([N+](=O)[O-])c2)C1
- inhibition [1]: -110%
- inhibition [2]: 80.6% (active)

Structure (SMILES): Cc1cc2[nH]c3c4ccccc4nc(C)c3c2cc1C
- inhibition [1]: 20.5%
- inhibition [2]: 33.8% (active)

Structure (SMILES): FC(F)(F)c1cccc(-c2nc3nc(Cl)c(Cl)nc3[nH]2)c1
- inhibition [1]: -12%
- inhibition [2]: 31.5% (active)

Structure (SMILES): COCC(C)n1c(SCC(=O)NC(=O)Cc2ccccc2)nc2ccccc2c1=O (stereo not drawn)
- inhibition [1]: 19.1%
- inhibition [2]: -4.14%

Structure (SMILES): Cc1ccc(O)c(C(=O)c2cnc3c(c2)COc2ccccc2-3)c1
- inhibition [1]: -8.22%
- inhibition [2]: 5.53%
